Screening data: PubChem BioAssay, National Center for Advancing Translational Sciences (NCATS)
FMDV inh: blocks foot and mouth disease virus; Potency, µM (highest dose often 57.9 µM), inactives show at the top dose activity change, negative = inhibition, usual class: inhibitors; actives 1.2% (n = 410,000); AID 1159524; FMDV antiviral cell-based qHTS; calls by dose curve; tested in HEK293T cells; note: read-out not given here; potency is the fitted concentration of half-maximal effect; nearly all actives have a fitted effect of over 45% in size
VACV mCherry inh: vaccinia inhibition (mCherry reporter). Vaccinia virus mCherry reporter infection, fluorescence. Potency, µM (series often up to 36.5 µM), for the others: at the top dose activity change, negative = inhibition, actives largely listed as inhibitors. actives 0.63% (n = 310,000); calls by dose curve; tested in A549 cells; note: potency is the fitted concentration of half-maximal effect; nearly all actives have a fitted effect of over 35% in size
MARV entry inh: blocks Marburg virus binding to or entry into cells | Marburg virus pseudotyped entry inhibition, cell reporter | Potency, µM (doses to about 37.8 µM), for the others: at the top dose activity change, negative = inhibition, usual class: inhibitors | actives 1.8% (n = 300,000) | AID 540276; calls by dose curve; tested in HEK293 cells; note: potency is the fitted concentration of half-maximal effect
Vaccinia Venus: inhibitors of vaccinia virus (Venus reporter); Vaccinia virus Venus reporter expression, fluorescence; Potency, µM (series often up to 36.5 µM), without a hit: at the top dose activity change, negative = inhibition, hits mostly inhibitors; actives 0.46% (n = 330,000); AID 720580; calls by dose curve; tested in A549 cells; note: potency is the fitted concentration of half-maximal effect; nearly all actives have a fitted effect of over 30% in size
Lassa entry inh: inhibitors of Lassa virus binding or cell entry. actives 1.2% (n = 300,000). Lassa virus pseudotype entry inhibition, cell reporter. Potency, µM (doses to about 37.9 µM), for the others: top-dose activity change, negative = inhibition, actives largely listed as inhibitors; calls by dose curve; tested in HEK293 cells; note: potency is the fitted concentration of half-maximal effect; nearly all actives have a fitted effect of over 50% in size
HCMV inh: human cytomegalovirus inhibition; HFF cells, HCMV-luciferase reporter, 72 h; active compounds read low; activity change, negative = inhibition, % at 57.5 µM; actives 4.5% (n = 410,000); AID 1259415; in the data active = activity change below about -60%; inconclusive = no clear call, values can overlap the other calls; inactive = above about -39%
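After 16 h attachment at 37C, HFF cells received test compound and HCMV-luciferase (1 PFU/cell); reporter luminescence read 72 h later, data normalized against buffer-only and known inhibitor Salinomycin.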
* = called active by the depositor; i = inactive; ? = inconclusive; nt = no result given; ! = repeats disagree; [ ] = another dose, or the depositor's remark. Most compounds without a hit are left out; they make up all but 6.5% or so of the library. % is set by controls: 0 for no effect and ±100 for the full control effect.

SMILES	FMDV inh	VACV mCherry inh	MARV entry inh	Vaccinia Venus	Lassa entry inh	HCMV inh
COc1cc2c(c(OC)c1OC)-c1ccc(SC)c(=O)cc1C(NC(=O)c1ccccc1)CC2 (centres undefined)	-10%	-49%	?	?	?	-63*
c1ccc(-c2csc3ncnc(NCC4COc5ccccc5O4)c23)cc1 (centres undefined)	28µM*	?	2.2µM*	?	?	-88*
CCOC(=O)C1=C(C)N=C2SC=C(C)N2C1c1ccc(OC)cc1 (centres undefined)	-5%	i	5µM*	-16%	?	1
CCO[C@@H](Cc1ccc(OCCc2ccc(OS(C)(=O)=O)cc2)cc1)C(=O)O	nt	nt	nt	nt	nt	3
CCc1c(C)nc2nncn2c1NCc1ccc(Cl)cc1	?	-9%	?	?	-5%[46.1 µM]	-69*
Cc1c(OC(C)C(=O)NCCCN2CCOCC2)ccc2c3c(c(=O)oc12)CCCC3 (centres undefined)	-21%	nt	nt	nt	nt	-18
Cc1cc(C)n(-c2ccc(C(=O)Nc3ccc(S(=O)(=O)N(C)C)cc3)cc2)n1	?	-4%	?	-22%	?	-97*
COc1ccc(CCNC(=O)c2c(C)nn(-c3ccccc3)c2Cl)cc1OC	?	9%	-6%[46.1 µM]	-13%	?	-28
CCOC(=O)c1sc(NC(=O)c2ccc(S(=O)(=O)N(C)C)cc2)cc1C	?	nt	-36%	nt	-20%	-87*
COc1ccc(N/C=C/c2nc(SC)nnc2C)cc1	-16%	-13%	?	-2%	-21%[46.1 µM]	-86*
CCC1Sc2ccc(S(=O)(=O)Nc3ccc(OC)c(OC)c3)cc2NC1=O (centres undefined)	-21%	-11%	?	-11%	?	-76*
CCOC(=O)N1CCC(N2Cc3cccc(C(=O)Nc4ccc(CC)cc4)c3C2=O)CC1	-15%	nt	?	nt	-16%	65
O=C(COC(=O)/C=C/c1ccc2c(c1)OCO2)Nc1ccccc1	45%	-20%	30%[46.1 µM]	-7%	-9%	-6
Cc1ccc(NC(=O)c2ccc(F)cc2)cc1S(=O)(=O)N1CCCCCC1	?	i	7.9µM*	-24%	?	-78*
Cc1ccc(NC(=S)NC(C)CCc2ccccc2)cc1C (centres undefined)	-7%	?	-21%	-18%	-9%	-71*
O=C(N/C=N/OCc1ccc(Cl)cc1Cl)NOCc1c(Cl)cccc1Cl	?	-8%	?	-16%	-12%	-32
CC1CCCCN1C(=S)Nc1ccc2nc3n(c(=O)c2c1)CCCCC3 (centres undefined)	23%	-14%	2%	0%	?	-104*
Cc1oc(-c2ccccc2NC(=O)c2ccsc2)nc1CN(C)CC1CC=CCC1 (centres undefined)	-13%	-8%	nt	8%	nt	nt
COc1ccc(-n2cc(C(=O)c3cc4ccccc4oc3=O)c(C(C)=O)n2)cc1	13%	nt	8%	nt	3%	-67*
C=C(C)CCCN1C=C(C(=O)OCC)C(c2ccccc2)NC1=O (centres undefined)	nt	nt	-14%[14.2 µM]	nt	?	nt
CS(=O)(=O)Nc1ccc(-c2cncc3nccn23)cc1	-17%	5%	nt	-5%	nt	-10
CC(C)c1ccc(NC(=O)c2ccc(F)c(S(=O)(=O)N3CCc4ccccc43)c2)cc1	?	-3%	nt	-26%	?	-9
COc1ccc(F)cc1CN1CCN(c2ncnc3scc(-c4ccccc4)c23)CC1	?	-13%	?	-7%	?	-75*
COC(=O)C1=C(C)N=C2S[C@H](C)C(=O)N2[C@@H]1c1cccc(F)c1	nt	nt	-10%	nt	nt	nt
COc1ccc(NC(=O)c2cc(S(=O)(=O)NCCC3=CCCCC3)ccc2F)cc1	-8%	?	nt	-30%	?	-80*
SMILES	FMDV inh	VACV mCherry inh	MARV entry inh	Vaccinia Venus	Lassa entry inh	HCMV inh
COCC(O)Cn1ccnc1[N+](=O)[O-] (centres undefined)	-12%	-14%	nt	3%	nt	-28
Cc1cc(N2CCN(C)CC2)nc2ccc(NC(=O)Nc3ccc(F)cc3)cc12	18%	-21%	nt	-25%	?	-6
Cc1nc(SCC(=O)Nc2nccs2)c(C#N)c(C)c1C	-25%	nt	nt	nt	nt	-69*
COc1cc(/C=C2\SC(=S)N(CCC(=O)N3CCN(C)CC3)C2=O)cc(OC)c1OC	-24%	-20%	?	19%	-29%[46.1 µM]	3
Cc1nc(-c2ccc(-c3ccc(C(=O)N4CCc5cc6c(cc54)C4(CCN(C)CC4)CO6)cc3)c(C)c2)no1	-17%	nt	5µM*	nt	nt	nt
C[n+]1ccccc1/C=C/c1ccccc1Cl	-6%	-29%	-2%[46.1 µM]	-25%	2%[46.1 µM]	-79*
Cc1cc(C(=O)COC(=O)c2ccc(O)cc2O)c(C)n1-c1ccc(OC(F)F)cc1	?	-8%	7.9µM*	-22%	?	-63*
Cc1nc(-c2ccc(C(=O)Nc3cccc(F)c3)cc2)cs1	?	0%	5µM*	-5%	?	24
CCc1cc2c(=O)c(-c3ccc4c(c3)OCCO4)c(C)oc2cc1OS(C)(=O)=O	?	?	?	?	?	-63*
C=Cc1ccc(Cn2c(C(=O)O)c(CNCc3cc(OC)ccc3OC)c3ccc(C)cc32)cc1	0%	-14%	nt	-12%	-3%[46.1 µM]	-104*
C=CCN=C(CC)C1=C(O)CCCC1=O	6%	-12%[1.46 µM]	2%	-6%	6%	-67*
CCOCCCn1c(=N)c(C(=O)NCc2ccco2)cc2c(=O)n3ccccc3nc21	-5%	13%	?	7%	-4%[46.1 µM]	-10
Cc1cc(C)c2cc(CN(CCN3CCCC3)C(=O)Nc3ccc(F)cc3)c(=O)[nH]c2c1	3%	nt	4µM*	-22%	?	47
CCOC(=O)N1CCN(C(=O)CSCC(=O)Nc2nc(-c3ccc(OC)cc3)cs2)CC1	?	nt	?	nt	-19%	14
Cc1cccc(C)c1OCc1cc(C(=O)N2CCN(c3ccccc3)CC2C)no1 (centres undefined)	-11%	i	13µM*	-13%	?	-24
COc1ccc(CN(C(=O)c2nsc(Cl)c2Cl)C(C(=O)NC2CCCCC2)c2ccc(OC)cc2)cc1 (centres undefined)	nt	-12%	15µM*	-22%	?	-36
Cc1sc2c(c1C)c(=O)n(-c1ccccc1)c(=O)n2CC(=O)c1ccc(Cl)cc1	-6%	-14%	?	-14%	?	-10
O=C(CSCc1ccccc1)N/N=C/c1cc2c(cc1Br)OCO2	-7%	-21%	?	-16%	?	-73*
Cc1ccc(C(=O)NCCn2cc(SCC(=O)N3CCOCC3)c3ccccc32)cc1	-17%	-3%	-1%	-28%	nt	-63*
COCCCNC(=O)CN1C(=O)COc2ccc(S(=O)(=O)N3CCCC3)cc21	13%	3%	-11%[46.1 µM]	0%	1%[46.1 µM]	-6
Cc1cc(C)n(CCNC(=O)[C@H]2O[C@@H](n3ccc(=O)[nH]c3=O)[C@H](O)[C@@H]2O)n1	-11%	29%	nt	11%	nt	-4
CNC[C@H](CC1CCCCC1)NC[C@H](CO)NCCc1cccc(C(F)(F)F)c1	-16%	?	nt	20µM*	nt	-100*
CCCc1cc(=O)[nH]c(SCC(=O)N(C)C2CCCCC2)n1	-3%	nt	nt	nt	nt	-11
O=[N+]([O-])c1cc2oc3c(c2c(C=NCc2ccccc2)c1O)CCCC3	0%	-15%	8%	-2%	?	21
N#Cc1ccc(OCC(=O)NCCc2ccc(S(N)(=O)=O)cc2)cc1	11%	nt	-2%	-8%	-12%	-80*
COC(=O)N1C(=O)[C@](c2ccccc2)(C(C)C)N1C(=O)OC	-26%	?	nt	-26%	nt	19
